Experimental findings from PubChem BioAssay AID686952 (The Scripps Research Institute Molecular Screening Center, 2013) are described below.

The campaign covered roughly 3,200 compounds. About 2,600 (81%) were called active. So high a share suggests a set chosen from earlier hits. A selection follows. Values without a mark were called inactive.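 Rule for the calls: active = activation above the all-compound mean plus 3 SD, ignoring values outside control-based bounds (cut at about 4.8% in these data); inactive = the rest.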

The nature of this assay: EDANS-DABCYL substrate optical interference, artefact control for kallikrein-7 zymogen activator project, biochemical, fluorescence intensity, high throughput (AID 686952).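 Note: value is the 4 h activation minus the activation read at time zero.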 The note with it: no enzyme, 4 h, at 7 µM, hits give high values, solvent 0%, active enzyme control 100%.
Regarding `COc1cc(C(=O)N2C(=O)c3cccc(N)c3C2=O)cc(OC)c1OC`, the activation was 122% (active).
`Cc1c(C)c2c(OCC(=O)N[C@@H](C(=O)O)c3ccccc3)cc3c(c2oc1=O)CCC(C)(C)O3`: the activation is 49.4% (active).
The value for `CCCN(CC(=O)NC(=O)NC1CCCCC1)CC(=O)Nc1cc(Cl)ccc1Cl` was 4.93% (active); that for `Cc1oc2nc(SCC(=O)Nc3ccc(S(N)(=O)=O)cc3)nc(NC(=O)c3ccccc3)c2c1C` was 3.36%.
Regarding `CCCCc1cc(=O)oc2cc(C)cc(OCc3nn[nH]n3)c12`, the activation is 29.5% (active).
As to `COCCCn1c(-c2cccs2)nc2nc3ccccc3nc21`, the activation was 24.8% (active).
The value for `Cc1ccc(-c2nn(-c3ccccc3)cc2/C=C/C(=O)Nc2cccc(S(N)(=O)=O)c2)cc1` was 251% (active); that for `Cc1cccn2c(=O)c3cc(C(=O)NCCN4CCOCC4)c(=N)n(Cc4cccnc4)c3nc12` was 18.1% (active); that for `CN(C(=O)c1ccccn1)c1nnc(-c2ccccn2)s1` was 85.1% (active).
In the case of `CNc1cncc(-c2cccc(C(=O)N3CCOCC3)c2)n1`, the activation was 37.5% (active).
The value for `CCCCN(CCCC)CC(O)Cn1c2ccccc2c(=O)c2ccccc21` (configuration not stated) was 16.2% (active); that for `CN(C(=O)c1cc2c(=O)n3ccccc3nc2s1)C1CCCCC1` was 23% (active).
For the compound `CC(=O)Nc1cc2ccc(OC(C)=O)cc2oc1=O`, the activation is 127% (active).
In the case of `COC(=O)Cc1nc2c(N)nc(N)nc2[nH]c1=O`, the activation was 16.8% (active).
As for `CCN1CCN(C(=O)Cn2nc(C)n3c(cc4c(OC)cccc43)c2=O)CC1`, the activation is 29.8% (active).
For `CCCn1c(=NC(C)=O)c(C(=O)OCC)cc2c(=O)n3ccccc3nc21`, the activation was 32.4% (active).
In the case of `Cc1cc(C)c(C#N)c(SCC(=O)NN2CC(=O)N(c3ccccc3F)CC2=O)n1` it was 58.1% (active); in that of `CCN(CC(=O)Nc1c(F)cccc1F)C(=O)c1ccc(-c2ccc(C(C)=O)cc2)o1`, -16.2%; in that of `O=C(O)c1cccnc1Sc1ncnc2sc3c(c12)CCC3`, 15.9% (active).
For the compound `CCOc1ccc(N2C(=O)CC(N(O)c3ccccc3)C2=O)cc1` (configuration not stated), the activation is 188% (active).
For `COCC(C)OC(=O)c1c(N)n(CCCN2CCOCC2)c2nc3ccccc3nc12` (configuration not stated), the activation was 19% (active).
Take `O=C(Oc1c(-c2ccco2)oc2ccccc2c1=O)c1cccnc1`: the activation was 18.8% (active).
The value for `CC1(C)CC(=O)c2cc(OCC(=O)NCC3CCCO3)ccc2O1` (configuration not stated) was 57.9% (active).
Turning to `CC(OC(=O)c1ccccc1NCCO)C(=O)Nc1ccnn1C(C)C` (configuration not stated), the activation was 29.3% (active).
As to `CCC1=C(C(=O)OC)C(c2cc(OC)ccc2OC)C(C#N)=C(N)O1` (configuration not stated), the activation was 32.6% (active).
In the case of `COc1ccc(-c2cn3cccnc3n2)cc1` it was 79.8% (active); in that of `COC(=O)c1cc(N2CCNCC2)nc2ccccc12`, 33.6% (active).
For `Cc1cc(=O)oc2c3c(cc(OCC(=O)NCCC(=O)N[C@@H](C)C(=O)O)c12)OC(C)(C)CC3`, the activation is 65.1% (active).
Consider `COc1cccc2sc3cc(NCC[C@@H]4CCCN4C)ccc3c(=O)c12`, for which the activation was 38.3% (active).
The value for `CCOc1c2ccc(C(=O)NCc3ccc4c(c3)OCO4)cc2nn1C` was 4.67% (active); that for `N#Cc1nc(-c2cccc3ccccc23)oc1N` was 76.5% (active).
In the case of `CC1(C)CN(c2ccc(-c3ccnc4ncnn34)cc2)C1=O` it was 68.4% (active); in that of `CN1CCCc2cc(C#N)c(=O)[nH]c21`, 38.1% (active).
For the compound `COC(=O)c1cnn2c(C(F)(F)F)cc(-c3ccco3)nc12`, the activation was 35.9% (active).
Turning to `CCC(c1nnnn1Cc1ccco1)N(CCc1ccccc1)Cc1cc2ccc(OC)cc2[nH]c1=O` (configuration not stated), the activation is 1.63%.
Turning to `COc1nc(N=C(N)N)nc2c(C)cccc12`, the activation was 20.6% (active).
As to `Cc1c(C)c2c(OCC(=O)NCCCO)cc3c(c2oc1=O)CCC(C)(C)O3`, the activation was 55.7% (active).
In the case of `CCOC(=O)C1=C(O)/C(=C/c2ccc(OCC(=O)Nc3ccc(C)cc3)cc2)N=C1C` it was 3.03%; in that of `CCCCCC(=O)Nc1ccc(-c2cn3cccnc3n2)cc1`, 28.5% (active).
In the case of `COc1ccc2oc(=O)c(C(=O)N3CCCC3)cc2c1` it was 23.6% (active).
For the compound `CCc1ccc(-c2cc(C(=O)NCc3ccco3)c3ccccc3n2)s1`, the activation was 73.9% (active).
The value for `CN(C)C(=O)c1coc2nc3ccccc3nc12` was 110% (active).
